Measured values published in PubChem BioAssay AID925 (National Center for Advancing Translational Sciences (NCATS), 2007).
“And” between values parts separate entries of the source, which are not always exact repeats. Equal values may be shown once. In all, about 65,000 compounds went through this assay and about 40 (0.06%) were called active. The entries come from a sample that favours actives as a whole. A number with no mark means an inactive call. The call rests on the fitted dose curve; in most records, active means well fitted activation curve with a large enough effect; inconclusive means small, poorly fitted or top-dose-only effect; inactive means flat fitted curve, though single readings scatter.

Assay: qHTS Assay for Modulators of Hemoglobin Beta Chain Splicing; on activation: 0% is about no effect
Settings: HBB splicing reporter cell assay, EGFP reporter with mutant IVS2-654 intron; Potency: activation; series mostly up to 46.1 µM; activation: at the top concentration
Text: NIH Chemical Genomics Center [NCGC]
NIH Molecular Libraries Screening Centers Network [MLSCN]
PI Name: Dr. Ryszard Kole
Modulation of Alternative Splicing as Therapy
Abnormal splicing is associated with a number of diseases, including cancer and genetic diseases such as cystic fibrosis, muscular dystrophy and beta-thalassemia. Alteration of disease associated splicing patterns provides a promising target for treatment. […] Mutations in the second intron of the beta-globin gene at positions are clinically relevant and cause mis-splicing which results in an out of frame gene product.
EGFP-654 and 705 HeLa Cells as screen system.
HeLa cell lines were stably transfected with a construct in which the EGFP (enhanced green fluorescent protein) cDNA was interrupted by the second intron of the beta-globin gene (IVS2-654). The ISV2 intron contains mutations which cause mis-splicing of EGFP and premature termination of EGFP which results in a nonfluorescent protein product. […] Expression of the transgene was driven by the CMV promoter. We concluded that a low molecular weight compound, which restored correct splicing of intron 2 would also generate functional EGFP protein, resulting in a fluorescent signal. Thus, the HeLa cells that express the EGFP-654 construct can be used for high throughput screening of a chemical library.
NCGC Assay Protocol Summary:
High Throughput Screening. Freshly thawed HeLa EGFP-654 cells were seeded in 5 ul of optimem media (Invitrogen) containing 2 % fetal calf serum (Hyclone) and 1x penicillin/streptomycin (Invitrogen) at a concentration of 500 cells per well in 1536-well plates. Cells were incubated overnight at 37C in 5% CO2. The next day, cells were treated with DMSO, 500 nM antisense ISV2 654 PNA control oligo, or library compound and allowed to grow at 37C in 5% CO2 for 2 days. The PNA oligo blocked the mutation site in the intron and allowed proper (wild type) splicing to occur, resulting in full length EGFP expression and also allowed for optimization of the assay parameters. Plates were read in the Acumen Explorer (TTP Labtech) using 488 nm laser excitation and 500-520 nm emission PMT filter in a 1 x […] capture mode. Fluorescnet Fluorescent objects ranging in size from […] were measured and the total peak GFP intensity for each well was used for data analysis.
Keywords: Thalassemia, beta-thalassemia, beta-globin, EGFP, ISV2 654, ISV2 705, SSO, PNA, antisense, splicing, MLSMR, MLSCN, NIH Roadmap, qHTS, NCGC
Potency means the concentration at half of the fitted maximal effect.

Row | Compound | activation | Potency
1 | COC(=O)C1(C)C=CC2(CCCCC2)N1C(C)=O (stereo not drawn) | -0.264% | –
2 | O=S(=O)(O)c1ccc(O)c2ncccc12.O=S(=O)(O)c1ccc(O)c2ncccc12.[Zn] | 0.245% [at 9.22 µM, normalised to 500 nM splice-correcting PNA] | –
3 | CC(=O)Oc1ccccc1C(=O)Nc1ncc([N+](=O)[O-])s1 | inactive | –
4 | COC(=O)[C@@]1(Cc2ccc(F)cc2)[C@H]2c3cc(C(=O)N4CCCC4)n(Cc4ccc(OC(F)(F)F)cc4)c3C[C@H]2CN1C(=O)c1ccccc1 | 0.537% | –
5 | COC(=O)[C@@]1(Cc2ccccc2)[C@H]2c3cc(C(=O)N4CCCC4)n(Cc4ccc(C)o4)c3C[C@H]2CN1C(=O)c1ccccc1 | 0.0086% | –
6 | C=CCOC(=O)c1ccccc1C(=O)OCC=C | 2.26% | –
7 | ClC(Cl)(Cl)C(N1CCN(c2ccccc2)CC1)N1CCN(c2ccccc2)CC1 | 3.1% [at 9.22 µM, normalised to 500 nM splice-correcting PNA] | –
8 | O=C1OCCC=C1[C@@H](O)CCc1ccccc1 | 3.64% [at 9.22 µM, normalised to 500 nM splice-correcting PNA] | –
9 | N#Cc1cccc(-c2ccc3ncnc(NCc4cccs4)c3c2)c1 | -0.857% | –
10 | Oc1ccc2ccccc2c1C=NCc1c(O)ccc2ccccc12 | 0.869% [at 9.22 µM, normalised to 500 nM splice-correcting PNA] | –
11 | BrC1C(Br)C(Br)C(Br)C(Br)C1Br (stereo not drawn) | -0.892% | –
12 | CCCn1c(-c2ccc(F)cc2)nc2c(NC3CCN(Cc4ccccc4)C3)nc(C)nc21 (stereo not drawn) | -0.408% | –
13 | O=C(O)CCCCC(=O)O | -0.164% | –
14 | Cc1cc(C)cc(N)c1 | -0.0718% | –
15 | COc1ccc(C(=O)N/N=C2/C(=O)c3c(C)cc(C)cc3CC2(C)C)cc1 | 3.55% [at 9.22 µM, normalised to 500 nM splice-correcting PNA] | –
16 | COc1ccccc1-c1cc(NCc2cccs2)ncn1 | 0.429% | –
17 | C[C@]12C=CC(=O)C=C1CC[C@@H]1[C@@H]2C(=O)C[C@@]2(C)[C@H]1CC[C@]2(O)C(=O)CO | 1.63% | –
18 | COc1ccc(COC(=O)N/N=C2/C[C@@H](O)[C@@H](O)[C@@H]3[C@@H]4C(=O)N([C@@H](C)c5ccccc5)C(=O)[C@H]4CC[C@@H]23)cc1 | 0.743% [at 9.22 µM, normalised to 500 nM splice-correcting PNA] | –
19 | COCCn1c(=O)c(-c2cc(F)cc(F)c2)nc2cnc(N3CCNCC3)nc21 | -0.701% | –
20 | COC(=O)[C@H](C)[C@H]1C[C@]1(C)[C@H](NC(=O)OCc1ccccc1)c1ccccc1 | 0.936% | –
21 | O=C(Nc1cccc(F)c1)N1CC2(CCN(C(=O)c3cnccn3)CC2)C1 | -0.736% | –
22 | OC(CCl)CCl | -0.303% | –
23 | COc1ccc(-c2nc3cnc(Oc4ccccc4)nc3n(Cc3cccs3)c2=O)cc1 | 0.4% | –
24 | O=C(Cl)c1ccc([N+](=O)[O-])cc1 | -0.798% | –
25 | Cc1[nH]c(N)nc(=S)c1CCCNc1ccccc1 | 0.0064% [at 9.22 µM, normalised to 500 nM splice-correcting PNA] | –
26 | O=C(c1ccncc1)N1CCC2(CCN(Cc3cc(C(F)(F)F)cc(C(F)(F)F)c3)CC2)CC1 | 1.42% | –

Row | Compound | activation | Potency
27 | Nc1ccc2c3c(cccc13)C(=O)NC2=O | – | 31.6 µM (active)
28 | CC(C)CC1(C(=O)NCc2ccccn2)C=CCN1C(=O)c1ccccc1 (stereo not drawn) | -0.315% | –
29 | CO[C@H]1COC(=O)[C@@H](C)NC(=O)C/C=C\[C@@H](C)[C@H](OC)COC(=O)C/C=C\[C@@H]1C | 0.0576% [at 9.22 µM, normalised to 500 nM splice-correcting PNA] | –
30 | O=c1cc(-c2ccccc2)[nH]c2nc(Cl)ccc12 | 2.33% | –
31 | CC(C)c1ccc2c([Si](C)(C)C)c3c(nc2c1)-c1cccc(=O)n1C3 | 0.415% | –
32 | CCNc1ncc2ncc(=O)n(CCc3ccccc3)c2n1 | 0.539% | –
33 | CC[C@@H]1Cc2cc(O)ccc2C2=C1c1ccc(O)cc1C[C@H]2CC | 0.516% | –
34 | Cc1ccccc1-c1nc(N(C)Cc2ccco2)c2ccccc2n1 | -0.212% | –
35 | COCCn1c(=O)c(-c2cccs2)nc2cnc(N3CCN(C)CC3)nc21 | 0.122% | –
36 | N#Cc1ccccc1-c1ccc2ncnc(NCc3cccnc3)c2c1 | -2.1% | –
37 | CCCC[C@@H]1C[C@H]1C(NC(=O)c1ccc(-c2ccccc2)cc1)c1ccc(-c2ccccc2)cc1 (stereo partly drawn) | 1.8% | –
38 | S=c1[nH]nc(SCc2ccccc2Cl)c2[nH]cnc12 | 3.49% [at 9.22 µM, normalised to 500 nM splice-correcting PNA] | –
39 | COc1cccc([C@H]2Oc3ccc(OC)cc3/C(=N\OCC[C@@H]3C=C[C@H](OC(C)=O)[C@H](COC(C)=O)O3)[C@@H]2O)c1 | -1.11% [at 9.22 µM, normalised to 500 nM splice-correcting PNA] | –
40 | CN(C)c1cc2c(Nc3ccc4c(cnn4Cc4ccccc4)c3)ncnc2cn1 | inactive | –
41 | COCCn1c(=O)c(-c2ccccc2)nc2cnc(N3CCOCC3)nc21 | 0.139% | –
42 | O=C(O)/C(=C/c1c(C(=O)O)[nH]c2cc(Cl)cc(Cl)c12)c1ccccc1 | -0.728% | –
43 | CC/C=C/C/C=C/C/C=C/CCCCCCCC(=O)OCC | 0.885% | –
44 | Cc1noc(C)c1-c1nccc(N2CCOCC2)n1 | -1.02% | –
45 | CCC[C@@H]1C[C@@]1(CCC)C(NS(=O)(=O)c1cccc2cccnc12)c1ccc(Cl)cc1 (stereo partly drawn) | 1.95% | –
46 | CCCCCCN(C(=O)CCCCCN1C(=O)NC(c2ccc(C(F)(F)F)cc2)C(C(=O)OCc2ccccc2)=C1C)C(C(=O)NCCCC)c1ccc(OCC(=O)OC)c(C(=O)OC)c1 (stereo not drawn) | -0.619% | –
47 | COc1cccc(Cn2c(=O)cnc3cncnc32)c1 | 4.4% | –
48 | CC(=O)OCC1OC(C#CCCCc2ccccc2)C=CC1OC(C)=O (stereo not drawn) | -0.748% [at 9.22 µM, normalised to 500 nM splice-correcting PNA] and 1.62% [at 9.22 µM, normalised to 500 nM splice-correcting PNA] | –
49 | O=c1c(-c2ccc(F)c(F)c2)nc2cncnc2n1-c1ccccc1 | 2.55% | –
50 | O=C(c1csnn1)N1CCC2(CC1)CN(c1ncccn1)C2 | 2.6% | –
51 | c1ccc2c(c1)-c1ccccc1C2N1CC2CCC(CC2)C1 | 3.26% [at 9.22 µM, normalised to 500 nM splice-correcting PNA] | –
52 | COc1ccc(CNc2ncncc2-c2ccccc2C)c(OC)c1 | -1.22% | –

Row | Compound | activation | Potency
53 | CCCC[C@@H]1C[C@H]1C(NC(=O)c1ccco1)c1ccc(C(=O)OC)cc1 (stereo partly drawn) | 1.15% | –
54 | O=C(c1ccco1)N1CCC2(CC1)CCN(c1ncccn1)CC2 | 6.14% | –
55 | Nc1nc2c(ncn2[C@H]2CC[C@@H](CO)O2)c(=O)n1C(=O)c1ccccc1 | 4.28% [at 9.22 µM, normalised to 500 nM splice-correcting PNA] | –
56 | CS(=O)(=O)N1CCC2(CC1)CN(c1ccncc1)C2 | 3.52% | –
57 | Cc1c(O)c(Br)c(C)c(O)c1Br (tested in a mixture with another compound) | 3.36% [at 9.22 µM, normalised to 500 nM splice-correcting PNA] | –
58 | CCN1C(=O)c2cccc3c(N)ccc1c23 | -0.679% | –
59 | COc1ccc2[nH]cc(CCNc3ncnc4ccc(-c5ccc(C(=O)N(C)C)cc5)cc34)c2c1 | -3.75% | –
60 | CCCCCCc1ccc(O)cc1O | -0.018% | –
61 | CC(=O)CC(C)C | -0.025% | –
62 | Cc1c2c(nc3ccccc13)-c1cccc(=O)n1C2 | 1.36% | –
63 | O=S(=O)(c1ccccc1)N1CCC2(CC1)CN(Cc1nccs1)C2 | 1.28% | –
64 | COC(=O)[C@@]1(Cc2ccc(OC)cc2)[C@H]2c3cc(C(=O)N4CCCC4)n(Cc4ccc(OC(F)(F)F)cc4)c3C[C@H]2CN1C(=O)c1ccccc1 | 0.6% | –
65 | OCCN1CCN(CC/C=C2\c3ccccc3Sc3ccc(C(F)(F)F)cc32)CC1 | inactive | –
66 | CCNc1ncc2nc(CCc3ccccc3)c(=O)n(-c3ccc(OC)cc3)c2n1 | 9.49% | –
67 | Cc1cnc(CNc2nc(-c3cccnc3)nc3ccccc23)cn1 | -0.583% | –
68 | COC(=O)[C@@H]1CC[C@H](C)[C@@H](c2ccc(C)cc2)N1C(=O)c1ccc(/C=N\OC[C@@H](O)COCc2ccco2)cc1 | -0.0134% [at 9.22 µM, normalised to 500 nM splice-correcting PNA] | –
69 | CN1CCN(c2ncncc2-c2ccc(C(=O)N(C)C)cc2)CC1 | -0.722% | –
70 | C/C=C1\C(=O)C[C@@H]2[C@@H]3CCC4=CC(=O)CC[C@@]4(C)[C@H]3CC[C@@]12C | 0.755% | –
71 | O=C1[C@H]2[C@H]3[C@H](O)[C@H](O)C/C(=N/OCc4ccccc4)[C@H]3CC[C@@H]2C(=O)N1Cc1ccccc1 | 0.171% [at 9.22 µM, normalised to 500 nM splice-correcting PNA] | –
72 | C[C@]1(C(=O)NCCc2c[nH]c3ccccc23)C=C[C@@H](Cc2ccccc2)N1C(=O)c1ccccc1 | -1.89% | –
73 | O=C(c1ccc([N+](=O)[O-])cc1)[C@@H](Br)[C@@H](Br)c1ccnc2ccccc12 | 0.675% [at 9.22 µM, normalised to 500 nM splice-correcting PNA] | –
74 | O=C(O)c1nccnc1C(=O)Nc1ccc(Br)cn1 | -1.21% | –
75 | O=C(c1cccc(F)c1)N1CCC2(CCCN(Cc3ccncc3)C2)CC1 | 0.183% | –
76 | O=C(c1cnccn1)N1CCC[C@@]2(CCN(Cc3ccncc3)C2)C1 | 3.89% | –
77 | O=C(O)[C@H](CCc1ccccn1)c1ccccc1 | 1.34% [at 9.22 µM, normalised to 500 nM splice-correcting PNA] | –
78 | CO[C@H]1COC(=O)C/C=C\[C@H](C)COC(=O)[C@@H](OCc2ccccc2)/C=C\[C@@H]1C | 1.62% [at 9.22 µM, normalised to 500 nM splice-correcting PNA] | –
